{"source": "PubChem BioAssay (EPA / NIEHS)", "note": "The source made the active and inactive calls. How the source made its calls: active means hit-call score of the fitted dose curve at least 0.9, where 1 is the maximum; inactive means score below 0.9."}
{"assay": "ATG_TA_CIS: Attagene CIS-FACTORIAL HepG2 Assay for human TA Basal Promoter (AID 2282964)", "conditions": "HepG2 Attagene CIS-factorial TA basal promoter reporter; actives raise or lower the signal", "how_it_was_run": "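Background-control readout: TA basal promoter reporter mRNA, fitted in both directions relative to DMSO. Measured by RT-PCR and capillary electrophoresis 24 hours after treating HepG2 human liver cells transiently carrying multiplexed cis-regulated reporter constructs.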"}
{"smiles": "CNC(=C[N+](=O)[O-])NCCSCc1csc(CN(C)C)n1", "outcome": "inactive"}
{"smiles": "O=C1CCCCCCCCCCCCCC1", "outcome": "inactive"}
{"smiles": "CCCC(=O)OC/C=C(\\C)CCC=C(C)C", "outcome": "inactive"}
{"smiles": "COC(=O)c1ccccc1", "outcome": "inactive"}
{"smiles": "O=S(=O)(O)c1cccc2ccccc12", "outcome": "inactive"}
{"smiles": "C/C=C(\\C)C(=O)OCC/C=C\\CC", "outcome": "inactive"}
{"smiles": "C=CCOCC(CC)(CO)COCC=C", "outcome": "inactive"}
{"smiles": "CN1CCCC1", "outcome": "inactive"}
{"smiles": "CCO[Si](CCCN)(OCC)OCC", "outcome": "inactive"}
{"smiles": "CCCCCCC1CCC(=O)O1", "note": "(stereo not drawn)", "outcome": "inactive"}
{"smiles": "O=[N+]([O-])c1ccccc1C(F)(F)F", "outcome": "inactive"}
{"smiles": "CCC(=O)OCc1ccc(OC)cc1", "outcome": "inactive"}
{"smiles": "C=C1CC[C@H]2C[C@@H]1C2(C)C", "outcome": "inactive"}
{"smiles": "COC(=O)[C@]1(C)CCC[C@@]2(C)[C@H]1CC=C1C=C(C(C)C)CC[C@@H]12", "outcome": "inactive"}
{"smiles": "Cc1cc2nc3c(=O)[nH]c(=O)nc-3n(C[C@H](O)[C@H](O)[C@H](O)CO)c2cc1C", "outcome": "inactive"}
{"smiles": "Cc1cc(-n2nc3ccc(Cl)cc3n2)c(O)c(C(C)(C)C)c1", "outcome": "inactive"}
{"smiles": "O=C(OCc1ccccc1)c1ccccc1", "outcome": "inactive"}
{"smiles": "CCCCCCC1CCCC(=O)O1", "note": "(stereo not drawn)", "outcome": "inactive"}
{"smiles": "c1ccc(CNc2ncnc3nc[nH]c23)cc1", "outcome": "inactive"}
{"smiles": "NC(=O)c1ccc(N)cc1", "outcome": "inactive"}
{"smiles": "CC(=O)Nc1c(I)c(NC(C)=O)c(I)c(C(=O)O)c1I", "outcome": "inactive"}
{"smiles": "CC(C)=CCOC(=O)c1ccccc1", "outcome": "inactive"}
{"smiles": "CC(C)(C)NC(=O)[C@@H]1CN(Cc2cccnc2)CCN1C[C@@H](O)C[C@@H](Cc1ccccc1)C(=O)N[C@H]1c2ccccc2C[C@H]1O", "outcome": "inactive"}
{"smiles": "Oc1cccc2ccccc12", "outcome": "inactive"}
{"smiles": "C=CN1CCCCCC1=O", "outcome": "inactive"}
{"smiles": "Oc1ccc(Oc2ccccc2)cc1", "outcome": "inactive"}
{"smiles": "CC(=O)CCc1ccccc1", "outcome": "inactive"}
{"smiles": "CNC[C@H](O)[C@@H](O)[C@H](O)[C@H](O)CO", "outcome": "inactive"}
{"smiles": "CC[N+](CC)(CC(=O)Nc1c(C)cccc1C)Cc1ccccc1", "note": "(tested in a mixture with another compound)", "outcome": "inactive"}
{"assay": "ATG_TCF_b_cat_CIS: Attagene CIS-FACTORIAL HepG2 Assay for human T-Cell-Factor with beta-catenin (TCF/b-cat) (AID 2282965)", "conditions": "HepG2 TCF/beta-catenin cis-reporter transcription, actives raise or lower the signal", "how_it_was_run": "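Endogenous TCF/LEF activity read as reporter transcript level via RT-PCR and capillary electrophoresis fluorescence in transfected HepG2, 24 h exposure; gain or loss of signal fitted against DMSO controls.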"}
{"smiles": "CNC(=C[N+](=O)[O-])NCCSCc1csc(CN(C)C)n1", "outcome": "inactive"}
{"smiles": "O=C1CCCCCCCCCCCCCC1", "outcome": "inactive"}
{"smiles": "CCCC(=O)OC/C=C(\\C)CCC=C(C)C", "outcome": "inactive"}
{"smiles": "CCCCCCC(O)CCCCCCCCCCC(=O)OC", "note": "(stereo not drawn)", "outcome": "inactive"}
{"smiles": "COC(=O)c1ccccc1", "outcome": "inactive"}
{"smiles": "O=C(O)/C=C/C(=O)O", "outcome": "inactive"}
{"smiles": "O=S(=O)(O)c1cccc2ccccc12", "outcome": "inactive"}
{"smiles": "C/C=C(\\C)C(=O)OCC/C=C\\CC", "outcome": "inactive"}
{"smiles": "CC/C=C\\CC/C=C/C(OCC)OCC", "outcome": "inactive"}
{"smiles": "C=CCOCC(CC)(CO)COCC=C", "outcome": "inactive"}
{"smiles": "CN1CCCC1", "outcome": "inactive"}
{"smiles": "CCO[Si](CCCN)(OCC)OCC", "outcome": "inactive"}
{"smiles": "CCCCCCC1CCC(=O)O1", "note": "(stereo not drawn)", "outcome": "inactive"}
{"smiles": "O=[N+]([O-])c1ccccc1C(F)(F)F", "outcome": "inactive"}
{"smiles": "CCC(=O)OCc1ccc(OC)cc1", "outcome": "inactive"}
{"smiles": "CCc1cc(C(N)=S)ccn1", "outcome": "inactive"}
{"smiles": "CCC(C)=NO", "outcome": "inactive"}
{"smiles": "COc1cccc(OC)c1C(=O)O", "outcome": "inactive"}
{"smiles": "C=C1CC[C@H]2C[C@@H]1C2(C)C", "outcome": "inactive"}
{"smiles": "CCCCCC1CCCC(=O)O1", "note": "(stereo not drawn)", "outcome": "inactive"}
{"smiles": "COC(=O)[C@]1(C)CCC[C@@]2(C)[C@H]1CC=C1C=C(C(C)C)CC[C@@H]12", "outcome": "inactive"}
{"smiles": "Cc1cc2nc3c(=O)[nH]c(=O)nc-3n(C[C@H](O)[C@H](O)[C@H](O)CO)c2cc1C", "outcome": "inactive"}
{"smiles": "Cc1cc(-n2nc3ccc(Cl)cc3n2)c(O)c(C(C)(C)C)c1", "outcome": "inactive"}
{"smiles": "O=C(OCc1ccccc1)c1ccccc1", "outcome": "inactive"}
{"smiles": "CCCCCCC1CCCC(=O)O1", "note": "(stereo not drawn)", "outcome": "inactive"}
{"smiles": "c1ccc(CNc2ncnc3nc[nH]c23)cc1", "outcome": "inactive"}
{"smiles": "NC(=O)c1ccc(N)cc1", "outcome": "inactive"}
{"smiles": "CC(=O)Nc1c(I)c(NC(C)=O)c(I)c(C(=O)O)c1I", "outcome": "inactive"}
{"smiles": "CC(C)=CCOC(=O)c1ccccc1", "outcome": "inactive"}
{"smiles": "CC(C)(C)NC(=O)[C@@H]1CN(Cc2cccnc2)CCN1C[C@@H](O)C[C@@H](Cc1ccccc1)C(=O)N[C@H]1c2ccccc2C[C@H]1O", "outcome": "inactive"}
{"smiles": "Oc1cccc2ccccc12", "AC50": "100 µM (active)"}
{"smiles": "C=CN1CCCCCC1=O", "outcome": "inactive"}
{"smiles": "Oc1ccc(Oc2ccccc2)cc1", "outcome": "inactive"}
{"smiles": "CC(=O)CCc1ccccc1", "outcome": "inactive"}
{"smiles": "CNC[C@H](O)[C@@H](O)[C@H](O)[C@H](O)CO", "outcome": "inactive"}
{"smiles": "CN(C)c1ccc(C(c2ccccc2)c2ccc(N(C)C)cc2)cc1", "outcome": "inactive"}
{"smiles": "c1ccc2c(c1)Oc1ccccc1S2", "outcome": "inactive"}
{"smiles": "CCCCCC[C@@H](O)C/C=C\\CCCCCCCC(=O)O", "AC50": "60.1 µM (active)"}
{"smiles": "CC[N+](CC)(CC(=O)Nc1c(C)cccc1C)Cc1ccccc1", "note": "(tested in a mixture with another compound)", "outcome": "inactive"}
